The structures appear in SMILES notation. The panel holds about 83,000 compounds, 20% with a hit somewhere; the sample as a whole holds those more often.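 Single-concentration screen, 48 h exposure, 96-well plates. Endpoint: percent growth. Below 10 = active.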 Activity calls are given as the source filed them.

The subject of this assay is HL-60(TB) leukemia. Put plainly: NCI-60 one-dose screen, 48 h (100 = growth as untreated, 0 = no growth, -100 = all killed). Particulars: 10 µM unless noted.
On to `O=c1nc(-c2ccccc2)c2cc(-c3ccc(C(F)(F)F)nc3)ccc2[nH]1`, for which the growth was 94.5% (inactive).

`O=C(Nc1ccc(Cl)c(Cl)c1)Nc1c(Oc2ccc(Cl)c(Cl)c2)ccc(Cl)c1S(=O)(=O)O`: the growth is 4.23% (active).

Take `Cc1nn(-c2ccccc2)c(Cl)c1/C=C(/NC(=O)c1ccccc1)c1nc2ccccc2[nH]1`: the growth was 85.5% (inactive).

`CCOC(=O)c1cn2ncnc(Oc3ccc(NC(=O)NCCN4CCN(C)CC4)c(Cl)c3)c2c1C`: the growth was 96.9% (inactive).

For the compound `ClC(Cl)c1nc(-c2ccccc2)nc2cc(-c3ccccc3)nn12`, the growth is 94.9% (inactive).

Regarding `CC(=O)OCc1cc(-c2nc3ccccc3[nH]c2=O)nn1-c1ccc(Cl)cc1`, the growth is 84.5% (inactive).

In the case of `CC1OC(C(=O)N2CCN(CCO)CC2)CC1COC1CCCCC1` (stereo not given), the growth is 98.3% [50 µM] (inactive).

For the compound `O=C1Nc2ccc(Cl)cc2/C1=N/N=C/c1c[nH]c2ccccc12`, the growth is 95.5% (inactive).

As to `O=c1oc2ccc(I)cc2c(=O)n1-c1ccc(Cl)cc1F`, the growth is -47.1% (active).

Regarding `CC(=O)OC[C@]12CC[C@@H](/C(C)=N/O)[C@@H]1[C@H]1CC[C@@H]3[C@@]4(C)CCCNC(C)(C)[C@@H]4CC[C@@]3(C)[C@]1(C)CC2`, the growth is 37.7% (inactive).

For the compound `c1ccc(Nc2ncc3c(n2)-c2cccn2CC3)cc1`, the growth was 107% (inactive).

In the case of `COc1cc(C(=O)/C=C/c2ccc(OCCCCCC[P+](c3ccccc3)(c3ccccc3)c3ccccc3)cc2)cc(OC)c1OC`, the growth was 11.5% (inactive).

`COc1cccc(-c2nc3sccn3c2-c2ccnc(NCCN3CCCN(C)S3(=O)=O)n2)c1`: the growth was 105% (inactive).

For `Nc1nc(Cn2c(-c3nonc3N)nc3ccccc32)nc(N2CCCCC2)n1`, the growth is 82.2% (inactive).

For `O=C1NC(=Nc2ccc(O)cc2)S/C1=C\c1cccs1`, the growth was -4.12% (active).

For the compound `CC(=O)CSc1ncnc2nc[nH]c12`, the growth was 103% (inactive).

On to `CC1CCCCN1S(=O)(=O)c1ccc(CN=C=S)cc1` (stereo not given), for which the growth is 75.9% (inactive).

With `NNC(=O)Oc1c(Cl)cc(Cl)cc1[N+](=O)[O-]`, the growth was 98.3% (inactive).

Consider `C=CCOc1cccc(/C=C/C(=O)c2sc(Nc3cccnc3)nc2C)c1`, for which the growth is 43.3% (inactive).

Take `O=C(CBr)OCc1ccc([N+](=O)[O-])o1`: the growth is 118% (inactive).

On to `COc1ccc(/C=C/c2ccc3ccccc3n2)c(OC)c1`, for which the growth is 40.7% (inactive).

As to `CC(=O)OCCC/C(=C/c1cc2ccccc2c2ccccc12)[N+](=O)[O-]`, the growth is -52.1% (active).

On to `N#Cc1ccccc1OCC(=O)Nc1nc2c(s1)COc1ccccc1-2`, for which the growth is 107% (inactive).

On to `Cc1cc(C)n(-c2nnc3n2N=C(c2ccc(-c4ccccc4)cc2)CS3)n1`, for which the growth is 7.07% (active).

`CS(=O)(=O)c1ccc(-n2nc(-c3ccc(Br)cc3)c3ccccc3c2=O)cc1`: the growth was 93.3% (inactive).

For `C#CCNC(=S)N/N=C(\C)c1ccccn1`, the growth was -18.6% (active).

Turning to `CCCC1CCCCN1C(=O)OCC(C)C` (stereo not given), the growth is 107% (inactive).

For the compound `COc1cc(C(=O)/C=C/c2cccnc2Nc2ccccc2)cc(OC)c1OC`, the growth is -31.2% (active).

On to `O=S(=O)(NCCCNc1cc(-c2cn(-c3ccccc3)nc2-c2cccc(O)c2)ccn1)c1ccc(C(F)(F)F)cc1`, for which the growth is 25% (inactive).

Turning to `CN1CCN(CC(=O)Nc2nc(-c3cccc(NS(=O)(=O)c4cccc5c(N(C)C)cccc45)c3)cs2)CC1`, the growth was 23.3% (inactive).

For `Cc1ccc(Cc2cnc(NC(=O)/C=C/c3ccc(C)o3)s2)cc1`, the growth was -33% (active).

On to `CCCCCS(=O)(=O)Nc1ccc(C(=O)O)cc1`, for which the growth is 101% (inactive).

For `CCOC(=O)c1ccc(NC(=O)CCCN(CC)CC)cc1`, the growth is 100% (inactive).

For `C=C1C(=O)O[C@H]2[C@H]1CC/C(CNS(=O)(=O)c1cccc3ccccc13)=C\CC[C@@]1(C)O[C@@H]21`, the growth was -31.9% (active).

Consider `Nc1c(C(=O)Nc2ccccc2F)sc2nc3c(cc12)CCCC3`, for which the growth was 15.5% (inactive).

Take `Nc1nc(-c2ccc(F)cc2)cc(-c2cnn(-c3ccccc3)n2)n1`: the growth was 101% (inactive).

For `CCC(C)N(c1ccc(Cl)cc1)c1nc(-c2ccc(Br)cc2)cs1` (stereo not given), the growth is 100% (inactive).

In the case of `c1cc(-c2nnc(SSc3ncnc4nc[nH]c34)o2)ccn1`, the growth is 18% (inactive).

With `CCCCCCCCCCCCNC(=S)N/N=C/c1ccccc1O`, the growth is 49.1% (inactive).

Regarding `Cc1cc(=O)oc2cc(OCCn3c(C)nn(-c4ccc(Cl)cc4)c3=O)ccc12`, the growth is -5.7% (active).

The values above are taken from PubChem BioAssay (NCI).
